# In the supplement of paper PMC10105736:
# ± gives the standard deviation of the averaged measurements.
# What was measured:
# Test in all cases: MAPPIT interaction score (arbitrary units); higher = stronger binary interaction signal, active = hit call of the paper;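 active = MAPPIT score above the 99th percentile of random reference set scores in the same batch; inactive = at or below it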
# Caf1-55 = conditions: pair source set: Lit-BM-16
# Rph = conditions: MAPPIT configuration: N-C; pair source set: RRS
# CanA1 = conditions: MAPPIT configuration: N-N; pair source set: Lit-BS-16
# CROT = conditions: MAPPIT configuration: N-N; pair source set: Curagen_high_conf
# CG9825 = conditions: MAPPIT configuration: N-C; pair source set: screen_4
# Cdlc2 = conditions: MAPPIT configuration: N-N; pair source set: Finley_Y2H
# CSN4 = conditions: MAPPIT configuration: N-C; pair source set: Lit-BM-16
# Cog6 = conditions: MAPPIT configuration: N-N; pair source set: Finley_Y2H
# CG9676 = conditions: MAPPIT configuration: N-N; pair source set: RRS
# CHES-1-like = conditions: MAPPIT configuration: N-C; pair source set: screen_4
# Mf = conditions: MAPPIT configuration: N-C; pair source set: screen_3
# mri = conditions: MAPPIT configuration: N-N; pair source set: screen_1
# Caper = conditions: MAPPIT configuration: N-N; pair source set: DPIM
# Cdc50 = conditions: MAPPIT configuration: N-N; pair source set: DPIM
# Cda5 = conditions: MAPPIT configuration: N-N; pair source set: Lit-BS-16
# Cdc5 = conditions: MAPPIT configuration: N-N; pair source set: DPIM
# Chd64 = conditions: MAPPIT configuration: N-N; pair source set: RRS
# 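Also: HEK293T cells with Epo stimulation, STAT-responsive firefly luciferase reporter, fold induction versus unstimulated cells divided by the larger fold induction of two negative controls lacking either bait or prey.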
binder,measurement,setting,value
Caf1-55 (protein) MVDRSDNAAESFDDAVEERVINEEYKIWKKNTPFLYDLVMTHALEWPSLTAQWLPDVTKQDGKDYSVHRLILGTHTSDEQNHLLIASVQLPSEDAQFDGSHYDNEKGEFGGFGSVCGKIEIEIKINHEGEVNRARYMPQNACVIATKTPSSDVLVFDYTKHPSKPEPSGECQPDLRLRGHQKEGYGLSWNPNLNGYLLSASDDHTICLWDINATPKEHRVIDAKNIFTGHTAVVEDVAWHLLHESLFGSVADDQKLMIWDTRNNNTSKPSHTVDAHTAEVNCLSFNPYSEFILATGSADKTVALWDLRNLKLKLHSFESHKDEIFQVQWSPHNETILASSGTDRRLHVWDLSKIGEEQSTEDAEDGPPELLFIHGGHTAKISDFSWNPNEPWIICSVSEDNIMQVWQMAENVYNDEEPEIPASELETNTA,MAPPIT interaction score,Caf1-55; MAPPIT configuration: N-C,2.19 (inactive)
same,MAPPIT interaction score,Caf1-55; MAPPIT configuration: N-N,1.84 ± 0.68
same,MAPPIT interaction score,Rph,2.27 (inactive)
CanB (protein) MGNETSLPMDMCSNFDADEIRRLGKRFRKLDLDNSGALSIDEFMSLPELQQNPLVQRVIDIFDADGNGEVDFKEFIQGVSQFSVRGDKLSKLRFAFRIYDMDNDGYISNGELFQVLKMMVGNNLKDTQLQQIVDKTICFADKDEDGKISFDEFCSVVGNTDIHKKMVVDV,MAPPIT interaction score,CanA1,-0.226 (inactive)
Usp30 (protein) MESEKILMAAGVTVAAVVGAFVFWGPSGSRLRQRRGQIAGLHNFGLTCFLNTLLQAMAACPQFIAWLQLYNNASPDRKSLITSMLNTLEVVNGTHATLRGDPYSPGAVLRALNALGWVIPQEEHDAHELFHVLLTCLEEEAIRPQPLGCLSDALPTDNDDNSSLAGTATPVGGFRSFSSMAAGLGASQRIGDQPNRPSSAMLTDFLNMEYDESTSLQRLVRSEAHTPDSPASVCERDGNDRLGSVLLDAVSPGTPFGFPLVSNPDSLATPMLGGERSSRPRLPQSQQQQDEGLNRRVSSSCRSLERLHRGPGRVSIWSNMMPSQVAHPFQGAMGAQIVCNGCGSKSAVRYDKFDSITLNLPPQRRTGLSLGHLLSEYITSEDLSDVKCDSCNETTTHTKSVTFAKLPACLCIHVARTVWLPTGQVCKRKDYVHFPESLSMAPYSFVQPHLNSQAGTPWGSTMSLYSSSLPMNNGVGGGEGFGTMFPKNLYRLLAVVVHSGEANSGHFVTYRRGSLRNAHRWYYTSDTIVREVSIDEVLSVPAYLLFYDRGQQRQLNLR,MAPPIT interaction score,CROT,2.05 (inactive)
to (protein) MFAIAFAVVLCLLVSVDAKFPEDPKPCKYGDGECIMKLCNTLFSENSAEGDPGLNLMQLDPLKVDRMVISQGESSSPVGITLTFTDNLLYGIKDQRIVKVKGFGRDLTAKHEVKIVTKTFSLVGPYNIQGKVLILPISGTGQSNMTMVNVRAIVSFSGKPLVKNGETYLDVTDLKITMKPESSHYHFSNLFNGDKALGDNMNVFLNENSEAIYKETAKAIDRSFGKLYLGVVKGVFSKLPYAKFFADES,MAPPIT interaction score,CG9825,0.062 (inactive)
Acp62F (protein) MTDMWSLKICACLGLLLLFKPIDSMGWQGPKVDCTANGTQTECPVACPETCEYSGNGPCVKMCGAPCVCKPGYVINERIPACVLRSDCPKDVVRKEDMLLGVSNFKCFSRNYNCS,MAPPIT interaction score,Cdlc2,2.6 (inactive)
CSN7 (protein) MTQDMLLGNEEPSKSKETFLEKFCVLAKSSTGAALLDVIRQALEAPNVFVFGELLAEPSVLQLKDGPDSKHFETLNLFAYGTYKEYRAQPEKFIELTPAMQKKLQHLTIVSLAIKAKSIPYALLLSELEIDNVRHLEDIIIEAIYADIIHGKLFQNTRILEVDYAQGRDIPPGYTGQIVETLQAWVNSCDSVSNCIEMQIKYANAEKSKRLINKERVEQDLINLKKVLKSQTSDSDESMQIDTHGPGTSGGLGQSELRKKPSKLRNPRSAAVGLKFSK,MAPPIT interaction score,CSN4,1.74 (inactive)
same,MAPPIT interaction score,Cog6,-0.342 (inactive)
sgg (protein) MSGRPRTSSFAEGNKQSPSLVLGGVKTCSRDGSKITTVVATPGQGTDRVQEVSYTDTKVIGNGSFGVVFQAKLCDTGELVAIKKVLQDRRFKNRELQIMRKLEHCNIVKLLYFFYSSGEKRDEVFLNLVLEYIPETVYKVARQYAKTKQTIPINFIRLYMYQLFRSLAYIHSLGICHRDIKPQNLLLDPETAVLKLCDFGSAKQLLHGEPNVSYICSRYYRAPELIFGAINYTTKIDVWSAGCVLAELLLGQPIFPGDSGVDQLVEVIKVLGTPTREQIREMNPNYTEFKFPQIKSHPWQKVFRIRTPTEAINLVSLLLEYTPSARITPLKACAHPFFDELRMEGNHTLPNGRDMPPLFNFTEHELSIQPSLVPQLLPKHLQNASGPGGNRPSAGGAASIAASGSTSVSSTGSGASVEGSAQPQSQGTAAAAGSGSGGATAGTGGASAGGPGSGNNSSSGGASGAPSAVAAGGANAAVAGGAGGGGGAGAATAAATATGAIGATNAGGANVTDS,MAPPIT interaction score,CG9676,0.279 (inactive)
Lasp (protein) MNKTCARCQKVVYPIEELKCLDKTWHKTCFKCTECGMTLNMKTYKGYNKMPYCEAHIPKAKATAIADTPELKRIAENTKIQSNVKYHADFEKAKGKFTQVADDPETLRIKQNTKHISNVAYHGDLEKKAAMEKQRGSAEVSDSSNESEYFSEQLAAEQFSQYAPTASPIPPAATTLHQQQQQLQHQQQQQYQQHQQQLQQQQHQHQHYLQQQQQTLPPPPIQHQQYNTAAITPTYQQLQQQQQQQQQQRAQQQQLHDPYAHYQQPQALRQQQQQQQQQQQQLLQQQAIKQASHLYPTATSQQQQMPPPQSPANPQQQALNSYNEMRSAILQNSHHPSGNSVDQYDQPQQQQHQPQQQSTNPTLVAAQQQQSHHSLLNNNASNGGISHSHHSNINNNGHGSQNQMLPPQMRRSAASVVAYDGNSKQQVAAGPGAAQNHLQQLYASPNYAAVTPSENSINVKQHASNGHMPNQQQQHVAGGSNIGKIADYDPLTDGPRVVPNAGRSSTTLVYSSEPRGNQGGNSVYPKRIGSVSDIDPANGIYGSLTAAEQAHQQQKHQQYYQQVQMMQQQEHPPQQQQMRQQPSYSSLQEKQSRQSTAMRVYRAIYDYEAQDVDEVSFREGDVIFEVESIDSGWMTGRVERTGKTGMLPANYVEQAVI,MAPPIT interaction score,CHES-1-like,0.887 (inactive)
same,MAPPIT interaction score,Mf,3.01 (inactive)
same,MAPPIT interaction score,mri,1.83 (inactive)
CG8306 (protein) MASSPITDFYAGRNVFITGATGFVGVTIVEKLLRDVPNVGTLYLLMRAKKGKSVQERLEELKKNSVFDKFKELQLQSRLSKIVPIEGDVGLEHLGISPKDRQTLIDNVNVVFHSAATLDFFQSLKETTNINLRGTRRVVELCQQIKNLDALVHVSSAYVNAYLTKVEEKLYPAPEDPEKIIQLSETLNDDALKELEPKLLKDHPNTYTFTKHLAEHEVANVASKFPCGIVRPSMITAAWKEPIPGWTISKNGPQGFFMGASKGVLRRLPLDPSIIMDYIPIDVVVNGIITTGYYVNSLQAKNGGRPADLQIFHLTSSTYKPFRFELMTDKINSYLHDYPLNSAVWYPNLRLVKSLWVFRLSAILFHFIPAIILDLVTKIGGGRPILVRLHKNVWNSLNTLEKFIFTEWHFDSKRLLALSKTLNIVDKKKFFIDIGELAWDEYFSNTILGVRQYLSKEPIKNLEKARRKDKILLGLHVALQLSFWYGVFKLIVCLTGISTAKAALVLPVLYYLFGLL,MAPPIT interaction score,CG9825,-0.0656 (inactive)
Npc2a (protein) MLRYAVIACAALVVFAGALEFSDCGSKTGKFTRVAIEGCDTTKAECILKRNTTVSFSIDFALAEEATAVKTVVHGKVLGIEMPFPLANPDACVDSGLKCPLEKDESYRYTATLPVLRSYPKVSVLVKWELQDQDGADIICVEIPAKIQ,MAPPIT interaction score,Caper,-0.361 (inactive)
CaBP1 (protein) MRQLASILLLAFVVGSVSAFYSPSDGVVELTPSNFDREVLKDDAIWVVEFYAPWCGHCQSLVPEYKKLAKALKGVVKVGSVNADADSTLSGQFGVRGFPTIKIFGANKKSPTDYNGQRTAKAIAEAALAEVKKKVQGVLGGGGGSSSGGSGSSSGDDVIELTEDNFDKLVLNSDDIWLVEFFAPWCGHCKNLAPEWAKAAKELKGKVKLGALDATAHQSKAAEYNVRGYPTIKFFPAGSKRASDAQEYDGGRTASDIVSWASDKHVANVPAPELIEIINESTFETACEGKPLCVVSVLPHILDCDAKCRNKFLDTLRTLGEKFKQKQWGWAWAEGGQQLALEESLEVGGFGYPAMAVVNFKKMKFSVLKGSFSKDGINEFLRDISYGRGHTAPVRGAKKPAIVSVDPWDGKDGQLPTEEDIDLSDIDLDKDEL,MAPPIT interaction score,Cdc50,0.0074 (inactive)
Cp36 (protein) MQLGLWFGILAIAATPLVSANYGPAGGHGHGHGHGQYLSGPNAGLEEYVNVASGGNQQAANQIASQAEIQPTPEEARRLGRVQAQLQALNADPNYQKLKNSEDIAESLAETNLASNIRQGKIKVVSPQFVDQHLFRSLLVPSGHNNHQVIATQPLPPIIVHQPGAPPAHVNSGPPTVVRGNPVIYKIKPSVIYQQEVINKVPTPLSLNPVYVKVYKPGKKIEAPLAPVVAPVYSQPREYSQPQGYGSAGAASSAAGAASSADGNAYGNEAPLYNSPAPYGQPNY,MAPPIT interaction score,Cda5,0.061 (inactive)
LTV1 (protein) MVKGKKPYIDRKKAVTFHLVHRSQHDPLVTDENAPQRVLLEAAARQQKPKDPEPPTDPAQRQEELKKFGIHFDDDYDYMQHLKKRENDVVWEFMENPNQARKQKVQDSEKPGPAPKLMLPSSVFASEFEESEGMLNKAAPQTLRLDWDPDVVAALDSDCENEELEDDFVIQAMAEGDSDDEEWDDEDGEEQSDMDFDSDDLNEDENEDELMDRLAPLMRERRFDDEEVKSRFTEYSMSSSVIRRNEQLSLLDDRFEKFYATYDDPELGDLALEDIEGNWHQKHPVVMQCFQEFKKKDKGIEYNKEWDRERIEKYRNVVEGEEDPTEELVEYEVDDPKQKKWDCESILSTYSNIYNHPKVIDEPRRSRRSSASTNPAPIQIDPKTGLPTNVLRGGVDGQLTAKALANLADESPAATGPKSLCAKSVLSTLSVLSIRPKDETHEEKKERKRLLKDYRNERRIEKKANTEAFKEEKKRQTHVKINQRTNQQGASIV,MAPPIT interaction score,Cdc5,1.03 (inactive)
GstS1 (protein) MADEAQAPPAEGAPPAEGEAPPPAEGAEGAVEGGEAAPPAEPAEPIKHSYTLFYFNVKALAEPLRYLFAYGNQEYEDVRVTRDEWPALKPTMPMGQMPVLEVDGKRVHQSISMARFLAKTVGLCGATPWEDLQIDIVVDTINDFRLKIAVVSYEPEDEIKEKKLVTLNAEVIPFYLEKLEQTVKDNDGHLALGKLTWADVYFAGITDYMNYMVKRDLLEPYPALRGVVDAVNALEPIKAWIEKRPVTEV,MAPPIT interaction score,Chd64,0.058 (inactive)
